Experimental data as given in PubChem BioAssay (NCATS).
Results filed as inconclusive are left out. Calls of active or inactive are those of the source. Calls come from the whole dose curve; as a rule, active = well fitted curve in the direction sought with a large enough effect; inconclusive = small, poorly fitted or top-dose-only effect, or another doubt; inactive = no such curve, though single readings can be large; an effect the other way counts as inactive or inconclusive.

What was measured:
[1] = molecular target: Glutathione peroxidase 1 (Homo sapiens) (UniProt P07203); experiment: Primary qHTS Assay for Inhibitors of Recombinant Selenoprotein Glutathione Peroxidase 1 (GPX1) (AID 1845191); details: recombinant GPX1, GR-coupled NADPH fluorescence, 15 min; series mostly up to 48.8 µM; note: nearly all actives have a fitted effect of over 65% in size
In short: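 GR-coupled readout: NADPH consumption tracked by fluorescence, ex 340/em 450 nm, at t=0 and after 15 min at RT. Final mix 10 nM GPX1, 1 mM GSH, 0.5 mM CHP, 0.5 mM NADPH, 100 nM GR, 0.01% BSA, following 30 min enzyme–compound preincubation.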

[2] = molecular target: Phospholipid hydroperoxide glutathione peroxidase GPX4 (Homo sapiens) (UniProt P36969); experiment: Primary qHTS Assay for Inhibitors of Recombinant Selenoprotein Glutathione Peroxidase 4 (GPX4) (AID 1845192); details: recombinant GPX4, GR-coupled NADPH fluorescence, 15 min; series mostly up to 50 µM; note: nearly all actives have a fitted effect of over 65% in size
In short: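 Steps: GPX4 plus compound, 30 min RT; add GR/GSH/NADPH master mix; start with cumene hydroperoxide; read 340/450 nm fluorescence at 0 and 15 min. Finals were 200 nM GPX4, 1 mM GSH, 0.5 mM CHP, 0.5 mM NADPH, 100 nM GR.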

[3] = molecular target: Luciferin 4-monooxygenase (Photinus pyralis) (UniProt P08659); experiment: Primary firefly luciferase (FLuc) qHTS assay for identification of artifact compounds. (AID 1845220); details: purified firefly luciferase, luminescence, 5 min; series mostly up to 54.1 µM; note: nearly all actives have a fitted effect of over 60% in size
In short: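 Titrated compounds were incubated 15 min at RT, protected from light, with luciferin and ATP at 10 uM; reaction started with 10 nM FLuc, luminescence imaged at 5 min, and concentration-response fitted by Hill equation.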

[4] = Primary fluorescence-based thiol-reactive (MSTI) qHTS assay for identification of artifact compounds. (AID 1845221); details: MSTI thiol-reactivity probe, 1 h; series mostly up to 53.8 µM; note: nearly all actives have a fitted effect of over 65% in size; note: potency is the fitted concentration of half-maximal effect
In short: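 Thiol-reactive compounds detected by quenching of 4 uM MSTI fluorescence (525/598 nm) after 1 h room-temperature dark incubation in PBS pH 7.4, 2% DMSO. qHTS titration; percent inhibition Hill-fitted against Acetyl-MSTI/MSTI controls.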

[5] = system: Nanoluciferase (engineered Oplophorus gracilirostris luciferase); experiment: Primary Nanoluciferase (NLuc) qHTS assay for identification of artifact compounds. (AID 1845222); details: NLuc-conditioned medium, Nano-Glo luminescence, 5 min; series mostly up to 54.1 µM;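 note: NLuc secreted into diluted conditioned medium of S16 cells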
In short: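 qHTS format, against NLuc in S16 cell-conditioned medium. Nano-Glo substrate 1:100 was added after 15 min at room temperature. Luminescence was taken after a further 5 min.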

[6] = Primary redox qHTS assay for identification of artifact compounds. (AID 1845223); details: Amplex Red/HRP redox cycling with DTT, fluorescence; series mostly up to 53.8 µM; note: potency is the fitted concentration of half-maximal effect
In short: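 Redox-cycling detection via DTT (250 uM final) oxidation coupled to Amplex Red (25 uM)/HRP (250 mU/mL) in HBSS. 15 min preincubation plus 30 min after DTT, room temperature. Ex/Em 525/598 nm; 4-parameter Hill fit against DMSO and 10 uM DA3003.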

Measured: Potency

Sequence of Glutathione peroxidase 1 (Homo sapiens) (P07203 whole entry, looked up): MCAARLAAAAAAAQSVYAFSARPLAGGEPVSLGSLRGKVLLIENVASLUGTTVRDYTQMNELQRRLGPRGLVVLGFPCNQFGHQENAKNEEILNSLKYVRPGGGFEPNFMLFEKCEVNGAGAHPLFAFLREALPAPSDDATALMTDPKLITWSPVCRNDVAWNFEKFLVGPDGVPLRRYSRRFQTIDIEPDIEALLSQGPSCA
Sequence of Phospholipid hydroperoxide glutathione peroxidase GPX4 (Homo sapiens) (P36969 whole entry, looked up): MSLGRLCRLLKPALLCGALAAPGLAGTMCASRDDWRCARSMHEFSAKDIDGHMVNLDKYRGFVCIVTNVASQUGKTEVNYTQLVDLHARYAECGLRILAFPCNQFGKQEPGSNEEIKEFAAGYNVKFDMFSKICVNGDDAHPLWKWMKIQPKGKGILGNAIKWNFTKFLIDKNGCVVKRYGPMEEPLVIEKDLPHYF

OC/C=C/C=C/[C@H]1Cc2cc(O)cc(O)c2O1
active: [4] 8.44 µM | [6] 18.9 µM
inactive: [1] | [2] | [3] | [5]

Cc1ccc(-c2c(C(=O)CF)n(CCCO)c3ncnc(N)c23)cc1
inactive: [1] | [2] | [3] | [4] | [5] | [6]

C[C@]12C=C[C@@]3(CCC4[C@](C)(CO)CCC[C@@]4(C)C3CC1)C2 (stereo partly specified)
inactive: [1] | [2] | [3] | [4] | [5] | [6]

CC1(C)CC2C(O)c3cocc3CC(C)(O)C2C1 (stereo unspecified)
inactive: [1] | [2] | [3] | [4] | [5] | [6]

C=C1CCC2C(C(C)(C)O)CCC2(C)CC(O)C(=C)CCC1O (stereo unspecified)
inactive: [1] | [2] | [3] | [4] | [5] | [6]

O=C(NCc1ccc(S(=O)(=O)c2cc(F)cc(F)c2)cc1)c1ccc2nccn2c1
inactive: [1] | [2] | [3] | [4] | [5] | [6]

COc1cc(O)c([C@@H](CC(=O)N2CC(C)CC(C)C2)c2ccc3c(c2)OCO3)c(OC)c1 (stereo partly specified)
inactive: [1] | [2] | [3] | [4] | [5] | [6]

COC(=O)c1c(C)cc(OC(=O)c2c(C)cc(OC)cc2OC)cc1O[C@@H]1O[C@H](CO)[C@@H](O)[C@H](O)[C@H]1O
active: [6] 2.92 µM
inactive: [1] | [2] | [3] | [4] | [5]

CC(C)c1cc(C(=O)N2CC[C@H](NC(=O)C3CC3)C2)n[nH]1
inactive: [1] | [2] | [3] | [4] | [5] | [6]

N#Cc1c(Oc2ccc(F)c(NC(=O)Cc3cccc(C(F)(F)F)c3)c2)ccc2nc(NC(=O)C3CC3)sc12
inactive: [1] | [2] | [3] | [4] | [5] | [6]

CC(C)(C)c1ccc(S(=O)(=O)NCc2ccc(C(=O)Nc3cccnc3)cc2)cc1
inactive: [1] | [2] | [3] | [4] | [5] | [6]

C=C1C(=O)OC2C1C(O)CC1(C)C(O)CCC(C=O)C21 (stereo unspecified)
inactive: [1] | [2] | [3] | [4] | [5] | [6]

COc1ccc([C@@]2(O)c3c(ccc(CC=C(C)C)c3O)NC(=O)[C@@H]2OC)cc1
inactive: [1] | [2] | [3] | [4] | [5] | [6]

Nc1ncnc2c1nc(N)n2[C@@H]1O[C@H](CO)[C@@H](O)[C@H]1O
inactive: [1] | [2] | [3] | [4] | [5] | [6]

CN(C)CCn1cc(S(=O)(=O)c2cccc(F)c2)c2cccnc21
inactive: [1] | [2] | [3] | [4] | [5] | [6]

COc1ccc(-c2cnc(-c3cccc4c3-c3ccccc3C4=O)o2)cc1
inactive: [1] | [2] | [3] | [4] | [5] | [6]

O=C(O)[C@@H]1C[C@H]2C[C@@H](CCc3nn[nH]n3)CC[C@H]2CN1
inactive: [1] | [2] | [3] | [4] | [5] | [6]

O=C(O)CC(=O)OC[C@H]1O[C@@H](Oc2ccc3c(c2)OC[C@H]2c4cc5c(cc4O[C@@H]32)OCO5)[C@H](O)[C@@H](O)[C@@H]1O
inactive: [1] | [2] | [3] | [4] | [5] | [6]

CC(=O)O[C@@H]1[C@@H](OC(=O)/C=C/c2ccccc2)[C@@H](OC(C)=O)[C@H](O[C@H]2[C@@H]3C=CO[C@@H](O[C@@H]4O[C@H](CO)[C@@H](O)[C@H](O)[C@H]4O)[C@@H]3[C@@]3(CO)O[C@@H]23)O[C@H]1C
inactive: [1] | [2] | [3] | [4] | [5] | [6]

[N-]=[N+]=N[C@]1(CO)O[C@@H](n2ccc(=O)[nH]c2=O)[C@@H](O)[C@@H]1O
inactive: [1] | [2] | [3] | [4] | [5] | [6]

CC(C)=C/C=C\[C@H](C)[C@H]1CC[C@]2(C)C[C@@H]3C(C)=CC(=O)C3/C(CO)=C\C[C@@H]12 (stereo partly specified)
inactive: [1] | [2] | [3] | [4] | [5] | [6]
